From PubChem
mHTT-CaM PPI inh – mHTT-calmodulin interaction abrogation; AlphaScreen His-mHTT/GST-CaM binding, luminescence; AID 1671202; inhibition, % at 15 µM; P42858; 3.6% of 190,000 active
Pf apPOL block – Pf-apPOL DNA polymerase inhibition | Recombinant Pf-apPOL, molecular beacon fluorescence, 1.5 h | 0.25% of 210,000 active | AID 1794808 | inhibition, % at 10 µM
Hits are given with their value; - = inactive; . = no result given; ! = not confirmed by another sample. An excerpt weighted towards active compounds, which were near 3.5% of everything screened. Rule as the data show it: active = inhibition above about 50%; inactive = the rest.

SMILES	mHTT-CaM PPI inh	Pf apPOL block
CCOc1ccc(NS(=O)(=O)c2ccc(N=Cc3cccc(OC)c3O)cc2)cc1	-	-
O=C(Cc1c(F)cccc1Cl)Nc1nnc(C2CC(=O)N(c3ccccc3)C2)o1 (stereo unspecified)	64	-
COc1ccc(/C=C(\C#N)c2nn(CCO)c(N)c2C#N)c(OC)c1	-	-
CCN1c2cc(C)ccc2-n2cccc2C12CCN(C(=O)Nc1ccc(C)cc1)CC2	-	-
O=C(c1ccc(Cl)c(Cl)c1)N1CCC(=O)N([C@H](COCc2ccccc2)Cc2ccccc2)CC1	100	-
O=C(CN1C(=O)/C(=C/c2ccc(C(F)(F)F)cc2)Sc2ccccc21)NCCN1CCCC1	84	-
CCOc1cc(/C=C2/SC(=Nc3cccc(C(=O)O)c3)NC2=O)ccc1OC	51.0	-
CN(CN1C(=O)C(=O)c2ccccc21)c1ccccc1	-	-
Cc1c(C(=O)NCc2ccccn2)oc2ccc(S(=O)(=O)N3CCCCC3)cc12	58	-
CCCC(=Nc1ccccc1)C1=C(O)CC(CC(C)SCC)CC1=O (stereo unspecified)	-	-
O=c1c(-[n+]2ccccc2)cc2[nH]c3ccccc3c2n1-c1ccccc1	-	-
CCc1nn(-c2ccc(C)cc2)c(CC)c1C(=O)N1CCN(CC)CC1	-	-
Cn1c(C(=O)NCCN2CCCCC2)cc2c1CCN(Cc1ccc(F)cc1)C2	-	-
Cc1cc([N+](=O)[O-])ccc1NC(=O)CC(C)C	-	-
COc1ccc(CC(=O)Nc2ccc3c(c2)CN(C2CCCCC2)C(=O)CO3)cc1	-	-
O=C(Nc1ccccc1)C(Cc1c[nH]c2ccccc12)NC(=O)C(c1ccccc1)c1ccccc1 (stereo unspecified)	89	-
O=C1OC(c2cccc(I)c2)=N/C1=C/c1cc2c(cc1Cl)OCO2	-	-
CC(=O)Nc1cccnc1-c1ccc(C(=O)Nc2ccc(C(C)C)cc2)cc1	-	-
Cc1oc(C2CCN(C(=O)c3ccc(C(C)C)cc3)CC2)nc1C(=O)N(C)C	-	-
COc1cccc2cc(-c3nc4ccccc4[nH]3)c(=Nc3ccc(C(N)=O)cc3)oc12	-	-
O=C(Cc1ccc(F)cc1)Nc1nnc(-c2ccc3c(c2)CCCC3)o1	-	-
CCN1c2cc(C)ccc2-n2cccc2C12CCN(C(=O)NC(C)C)CC2	99.5	-
Cc1ccnc(NS(=O)(=O)c2ccc(NC(=O)c3ccc(-n4ccnc4)nn3)cc2)n1	-	-
Cc1ccc(S(=O)(=O)NCCC2CCN(C(=O)c3ccccc3)CC2)cc1C	-	-
Nc1cc(Br)cc2cccnc12	-	-
SMILES	mHTT-CaM PPI inh	Pf apPOL block
Cc1noc(C2CN(CC3CCCCC3)C2)n1	-	-
O=C1OCCN1C(=O)[C@H]1[C@H](c2ccccc2)C(c2ccc(F)cc2)=NN1c1ccc(Br)cc1	-	-
CC1CCC2(CC1)N=C(c1ccccc1)C(=O)N2CC(=O)Nc1cccc(Cl)c1 (stereo unspecified)	70	-
Cc1c(C)n(CC(O)CNc2ccccc2)c2ccccc12 (stereo unspecified)	54.0	-
CC(C)C(NC(=O)C1CCN(c2ccc(N3CCCCC3)nn2)CC1)c1cccs1 (stereo unspecified)	-	-
CC(C)COc1ccc2c(c1)Sc1ccccc1N2CCN(C)C	93	-
Cc1ccc2nc(Cl)cc(C)c2c1	-	.
CC1(C(=O)NCc2ccccc2)CCCN(S(=O)(=O)c2ccc(F)c(Cl)c2)C1 (stereo unspecified)	66	-
Cc1ccc(C(=O)c2ccccc2)cc1[N+](=O)[O-]	-	-
Cc1cc([N+](=O)[O-])ccc1-c1ccc(/C=C2/NC(=O)NC2=O)o1	54.0	-
O=C(Nc1cccc2cccnc12)c1ccccc1O	-	-
CN1C(=O)c2ccc(NC(=O)c3ccc(C#N)cc3)cc2C1=O	-	-
CC(C)NC(=O)c1ccc(OCC2CCCN2C(=O)c2cc(F)ccc2F)cc1 (stereo unspecified)	-	-
COc1ccccc1-c1noc(C2CCCN2C(=O)c2cnccn2)n1 (stereo unspecified)	-	-
Cc1ccsc1CN1CCN(c2cnn3cnnc3c2)CC1	-	-
COc1ccc(CCNC(=O)CCN2N=C(c3ccc(C)cc3)CCC2=O)cc1OC	87	-
CC(=O)N1CCN(c2ccc(NC(=O)COc3ccc(Cl)cc3Cl)cc2)CC1	50	-
Cc1nnc(CNC(=O)c2cc(-c3ccco3)[nH]n2)o1	-	-
CCN(CC)CCNC(=O)CN1N=C(c2ccc(Cl)cc2)CCC1=O	-	-
Cn1c(C2CCN(C(=O)Nc3ccc(F)c(Cl)c3)C2)nc2cccnc21 (stereo unspecified)	-	-
Cc1ccc(N2C=C(C(=O)N3CCCCC3)S(=O)(=O)c3ccccc32)cc1Cl	-	-
O=C(CC1CCCCC1)N1CCN(c2nnc3c(Cl)cccn23)CC1	60	-
CC1=NN(c2nc3ccccc3s2)C(=O)C1	93.7	-
OCCN(Cc1ccccc1)CC(O)COc1ccc(Cl)cc1Cl (stereo unspecified)	50.7	-
Cc1cccc(C)c1N=Cc1[nH]c2ccc(Br)c(Cl)c2c1O	-	-
SMILES	mHTT-CaM PPI inh	Pf apPOL block
Cc1ccccc1CN1C(=O)/C(=C/C(=O)NCCc2ccccc2)Sc2ccccc21	51	-
Cc1scc2nc(C(=O)NCc3ccc(F)cc3)nc(N(C)C)c12	87	-
COc1ccc(-c2nnc(N3CCC(C(=O)NC(C)c4ccccn4)CC3)o2)cc1 (stereo unspecified)	-	-
O=C1OC(/C=C/c2cccc(Cl)c2Cl)=NC/1=C\c1ccc([N+](=O)[O-])cc1	-	-
COC(=O)Oc1ccc2c(=O)c(Oc3ccccc3Cl)coc2c1	69	-
COc1cccc(Nc2nc(Cl)ccc2[N+](=O)[O-])c1	71	-
CN(Cc1ccccc1)S(=O)(=O)c1ccc2[nH]c3c(c2c1)CCCC3	71	-
COc1ccccc1Nc1nc(-c2ccc(OC)c(OC)c2)cs1	-	-
Cn1nc(COc2ccccc2)c2c1CCN(Cc1ccco1)C2	-	-
O=C(CSc1cccc2cccnc12)NC1CCCCC1	-	-
Nc1ccc2nc(-c3ccc(Oc4ccc(-c5nc6ccc(N)cc6[nH]5)cc4)cc3)[nH]c2c1	65	-
CC(=O)NC(c1ccc(C)cc1)c1ccc2cccnc2c1O (stereo unspecified)	100	-
Cc1[nH]c2ccccc2c1C(C[N+](=O)[O-])c1cc(Cl)c2c(c1)OCO2 (stereo unspecified)	62	-
C=CCOc1ccccc1/C=C1\SC(=O)N(CN2CCCCC2)C1=O	-	-
O=C(Oc1ccc2c(c1)OC(=Cc1cccnc1)C2=O)c1ccncc1	-	-
CC(=O)Nc1nc2n(n1)C(c1ccccc1)C=C(c1ccccc1)N2 (stereo unspecified)	-	-
COC(=O)c1scc(S(=O)(=O)Cc2cccs2)c1NN=C(C#N)S(=O)(=O)c1ccc(Cl)cc1	.	-
O=C(Nc1ccc(Br)cn1)c1ccc(Oc2ccccc2)cc1	-	-
CC(Br)C(=O)Nc1ccc2nc(SCC(=O)N3CCc4ccccc43)sc2c1 (stereo unspecified)	-	-
CCC(=O)N1CCc2sc(S(=O)(=O)N3CCN(c4ccccc4C)CC3)cc2C1	-	-
CCN(CC)C(=O)CC(c1ccc(N(C)C)cc1)c1c(OC)cc(OC)c2c(-c3ccccc3)cc(=O)oc12 (stereo unspecified)	-	-
COc1cccc(-c2nc(C3CCN(S(=O)(=O)c4ccc5c(c4)CCC5)CC3)no2)c1	-	-
O=C(Nc1nncs1)C1CC(=O)N(CCc2c[nH]c3ccc(Cl)cc23)C1 (stereo unspecified)	-	-
